This is an account of results in ChEMBL document CHEMBL5308504, “Tm Shift (DSF) assay results for EUbOPEN Chemogenomics Library” (2023).

What is called ΔTm is the shift of the melting midpoint relative to a reference.

SMILES strings stand for the structures. Where “and” joins values, the source holds several entries; their conditions need not be identical. Identical values can stand only once.

Holding throughout (settings): Compound concentration 20.0 uM, Protein concentration 2.0 uM, Result type QC Liability
For test [1], the target named is Tyrosine-protein kinase ABL1 (Homo sapiens) (UniProt P00519).
Chain of Tyrosine-protein kinase ABL1 (Homo sapiens) (P00519 whole entry): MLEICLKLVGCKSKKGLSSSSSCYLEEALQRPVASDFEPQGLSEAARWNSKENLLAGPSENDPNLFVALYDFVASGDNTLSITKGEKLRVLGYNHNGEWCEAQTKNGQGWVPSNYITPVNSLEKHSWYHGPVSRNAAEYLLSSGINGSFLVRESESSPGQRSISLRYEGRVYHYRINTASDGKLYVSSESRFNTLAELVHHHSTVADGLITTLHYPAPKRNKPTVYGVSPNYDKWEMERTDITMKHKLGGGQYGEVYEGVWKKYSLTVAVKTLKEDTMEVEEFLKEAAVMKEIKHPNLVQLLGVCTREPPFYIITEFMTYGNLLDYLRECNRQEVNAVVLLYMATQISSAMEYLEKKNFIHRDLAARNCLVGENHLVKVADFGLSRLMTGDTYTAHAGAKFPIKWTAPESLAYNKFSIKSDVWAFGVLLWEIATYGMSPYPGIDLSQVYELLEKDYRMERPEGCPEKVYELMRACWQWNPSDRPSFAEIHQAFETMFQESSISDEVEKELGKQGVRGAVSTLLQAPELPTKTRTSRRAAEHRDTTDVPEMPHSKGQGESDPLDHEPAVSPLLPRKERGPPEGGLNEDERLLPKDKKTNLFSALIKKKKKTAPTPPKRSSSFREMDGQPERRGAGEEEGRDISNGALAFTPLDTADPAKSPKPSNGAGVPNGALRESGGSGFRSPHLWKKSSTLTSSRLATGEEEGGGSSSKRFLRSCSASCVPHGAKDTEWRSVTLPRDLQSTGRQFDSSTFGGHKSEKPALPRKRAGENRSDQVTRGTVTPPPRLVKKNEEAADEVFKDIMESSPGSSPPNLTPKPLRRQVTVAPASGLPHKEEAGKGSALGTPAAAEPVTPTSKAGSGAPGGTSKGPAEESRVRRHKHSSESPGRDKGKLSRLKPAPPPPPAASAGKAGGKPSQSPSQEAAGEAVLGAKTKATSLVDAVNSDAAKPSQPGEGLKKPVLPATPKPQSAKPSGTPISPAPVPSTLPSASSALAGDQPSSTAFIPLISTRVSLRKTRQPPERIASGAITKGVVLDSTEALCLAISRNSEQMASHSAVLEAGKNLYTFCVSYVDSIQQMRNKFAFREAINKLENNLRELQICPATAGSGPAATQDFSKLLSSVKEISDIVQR
Test [2] deals with Cyclin-dependent kinase 2 (Homo sapiens) (UniProt P24941).
The target of test [3] is Casein kinase I isoform delta (Homo sapiens) (UniProt P48730).
Chain of Casein kinase I isoform delta (Homo sapiens) (P48730 whole entry, looked up, canonical isoform): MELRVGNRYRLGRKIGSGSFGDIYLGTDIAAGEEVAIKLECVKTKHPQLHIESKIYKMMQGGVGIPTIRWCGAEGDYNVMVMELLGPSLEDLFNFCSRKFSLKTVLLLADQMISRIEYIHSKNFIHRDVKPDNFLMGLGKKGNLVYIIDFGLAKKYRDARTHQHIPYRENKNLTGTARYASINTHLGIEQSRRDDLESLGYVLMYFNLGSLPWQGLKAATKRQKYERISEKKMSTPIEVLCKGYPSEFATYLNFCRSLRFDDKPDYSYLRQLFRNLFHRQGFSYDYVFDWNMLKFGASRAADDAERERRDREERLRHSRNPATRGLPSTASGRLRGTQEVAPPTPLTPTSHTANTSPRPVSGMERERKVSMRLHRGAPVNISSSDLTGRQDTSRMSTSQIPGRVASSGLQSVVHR
Test [4] concerns the target Glycogen synthase kinase-3 beta (Homo sapiens) (UniProt P49841).
For test [5], the target named is Mitogen-activated protein kinase 1 (Homo sapiens) (UniProt P28482).
Chain of Mitogen-activated protein kinase 1 (Homo sapiens) (P28482 whole entry): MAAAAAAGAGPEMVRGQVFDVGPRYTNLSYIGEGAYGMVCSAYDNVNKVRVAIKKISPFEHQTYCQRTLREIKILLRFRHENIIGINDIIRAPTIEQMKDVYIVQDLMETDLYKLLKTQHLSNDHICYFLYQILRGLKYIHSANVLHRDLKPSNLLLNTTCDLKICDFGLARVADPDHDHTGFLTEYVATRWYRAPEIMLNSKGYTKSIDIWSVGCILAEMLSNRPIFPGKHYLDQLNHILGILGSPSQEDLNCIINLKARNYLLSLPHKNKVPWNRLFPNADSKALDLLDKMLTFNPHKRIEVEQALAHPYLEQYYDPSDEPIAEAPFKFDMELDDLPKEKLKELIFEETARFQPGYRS
Test [6] has as its target T1, Aurora kinase A (Homo sapiens) (UniProt O14965).
T1 sequence (whole entry): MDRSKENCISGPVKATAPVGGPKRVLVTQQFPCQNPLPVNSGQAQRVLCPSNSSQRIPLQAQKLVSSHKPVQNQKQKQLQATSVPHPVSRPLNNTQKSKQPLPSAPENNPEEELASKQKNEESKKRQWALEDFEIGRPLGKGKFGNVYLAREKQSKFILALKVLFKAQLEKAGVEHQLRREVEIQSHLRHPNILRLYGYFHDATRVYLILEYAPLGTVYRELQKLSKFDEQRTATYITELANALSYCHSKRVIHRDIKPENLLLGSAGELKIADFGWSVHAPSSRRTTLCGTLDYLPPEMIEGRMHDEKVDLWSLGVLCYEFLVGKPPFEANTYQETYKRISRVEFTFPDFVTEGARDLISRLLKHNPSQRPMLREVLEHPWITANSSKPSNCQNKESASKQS

Chain of Glycogen synthase kinase-3 beta (Homo sapiens) (P49841 whole entry, looked up): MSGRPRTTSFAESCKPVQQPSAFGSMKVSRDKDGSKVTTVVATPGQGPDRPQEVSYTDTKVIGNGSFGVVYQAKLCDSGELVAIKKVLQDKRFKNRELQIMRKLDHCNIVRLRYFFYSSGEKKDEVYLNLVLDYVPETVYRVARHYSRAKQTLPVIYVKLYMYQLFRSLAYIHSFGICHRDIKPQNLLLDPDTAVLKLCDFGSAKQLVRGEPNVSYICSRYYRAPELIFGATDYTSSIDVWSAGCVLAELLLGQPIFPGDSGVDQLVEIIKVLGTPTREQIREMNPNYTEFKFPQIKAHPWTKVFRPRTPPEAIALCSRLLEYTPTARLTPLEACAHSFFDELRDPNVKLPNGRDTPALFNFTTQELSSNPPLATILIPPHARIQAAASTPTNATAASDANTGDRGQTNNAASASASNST

Take `O=C(O)CCn1c2c(c3ccccc31)C[C@H](NS(=O)(=O)c1ccc(F)cc1)CC2`: the thermal shift (ΔTm) in test [1] was 1.15 °C; in test [2] it was 1.26 °C; in test [3], 0.09 °C; in test [4] it was 0.24 °C; in test [5], 0.28 °C; in test [6] it was -0.02 °C.

Consider `O=C1COc2cc(C(=O)N(Cc3ccc(C(=O)Nc4ccncn4)cc3)C3CC3)ccc2N1`, for which the ΔTm in test [1] is 0.5 °C; in test [2] it was 0.47 °C; in test [3], -0.01 °C; in test [4], -0.19 °C; in test [5], 0.31 °C; in test [6] it was 0.08 °C.

Take `CCc1ccc(-c2ncn(CC3(F)CCN(C)CC3)c2-c2ccnc3[nH]ccc23)nc1`: the ΔTm in test [1] is 0.05 °C; in test [2], 0.87 °C; in test [3], 0.57 °C; in test [4], -0.72 °C; in test [5], 0.39 °C; in test [6], -1.06 °C.

Regarding `Cc1cc2nc(N3CCC(C(=O)NC4CCCC4)CC3)n(C(C)C)c2cc1C`, the ΔTm was 0.22 °C in test [1]; 0.23 °C in test [2]; 0.04 °C in test [3]; 0.31 °C in test [4]; 0 °C in test [5]; 0.01 °C in test [6].

Take `CCS(=O)(=O)c1ccc(OC)c(Nc2ncc(-c3cccc(F)c3)o2)c1`: the ΔTm is 2.1 °C in test [1]; 0.14 °C in test [2]; -0.13 °C in test [3]; -1.15 °C in test [4]; 0.11 °C in test [5]; 0.2 °C in test [6].

For `CS(=O)(=O)NC(=O)CCC/C=C\C[C@H]1C(=O)C[C@@H](O)[C@@H]1/C=C/[C@@H](O)COc1ccccc1`, the shift in melting temperature (ΔTm) in test [1] was -0.33 °C; in test [2], 0.46 °C; in test [3] it was -0.2 °C; in test [4], 0.54 °C; in test [5], 0.01 °C; in test [6], -0.19 °C.

`CN1C(=O)Cc2ccc(-c3ccc(C[C@@H](C#N)NC(=O)[C@H]4N[C@@H]5CC[C@H]4C5)c(F)c3)cc21`: the ΔTm in test [1] was 0.24 °C; in test [2], 0.52 °C; in test [3], 0.41 °C; in test [4], 0.41 °C; in test [5], 0.5 °C; in test [6], 0.8 °C.

As to `Cc1cc(Cn2c(N3CC4(CNC4)C3)nc3cc(Cl)cc(N4CCN(C)CC4)c32)cc(C)c1F`, the ΔTm in test [1] is -0.24 °C; in test [2], 0.2 °C; in test [3] it was 0.39 °C; in test [4], -1.71 °C; in test [5] it was 0.34 °C; in test [6] it was 0.08 °C.

Regarding `Oc1c(-c2cccnc2)cnn1-c1ccccn1`, the ΔTm was -0.25 °C in test [1]; 0.31 °C in test [2]; 0.78 °C in test [3]; -0.42 °C in test [4]; 0.36 °C in test [5]; -0.05 °C in test [6].

With `COc1cc(F)ccc1-c1ncnc(Nc2cccc(C[S@](C)(=N)=O)c2)n1`, the ΔTm in test [1] was found to be 2.58 °C; in test [2], 3.09 °C; in test [3], 0.27 °C; in test [4] it was 10.1 °C; in test [5], 0.36 °C; in test [6] it was 3.39 °C.

With `Cc1c(N2CCCC2)nc2ccc(Br)cc2c1C(=O)NC[C@H](CCC(=O)O)c1ccccc1Cl`, the shift in melting temperature (ΔTm) in test [1] is -0.28 °C and -0.08 °C; in test [2], -0.21 °C and 0.71 °C; in test [3] it was -0.02 °C and 0.51 °C; in test [4], -0.57 °C and -1.1 °C; in test [5], -0.65 °C and 0.37 °C; in test [6] it was -0.24 °C and -0.2 °C.

Turning to `Cc1cccc(CC(=O)N2CCc3c2ccc(-c2cn(C)c4ncnc(N)c24)c3F)n1`, the ΔTm was 2.48 °C in test [1]; 0.14 °C in test [2]; 0.49 °C in test [3]; -0.92 °C in test [4]; 0.15 °C in test [5]; 0.37 °C in test [6].

On to `CO[C@H]1CC[C@H](N(c2cc(F)c(Oc3ncc(Cn4nccn4)cc3C(F)(F)F)cc2C(=O)O)C(=O)[C@H]2CC[C@H](C)CC2)CC1`, for which the ΔTm is -0.55 °C in test [1]; -0.98 °C in test [2]; -0.04 °C in test [3]; -1.43 °C in test [4]; 0.48 °C in test [5]; -0.75 °C in test [6].

As to `CCOCCn1cc(C(=O)Nc2ccc(-n3nc(-c4cccnc4)cc3C(F)(F)F)cn2)ccc1=O`, the shift in melting temperature (ΔTm) in test [1] was 0.3 °C; in test [2] it was -1.4 °C; in test [3], 0.33 °C; in test [4] it was -0.71 °C; in test [5] it was -0.58 °C; in test [6], 0.16 °C.

Take `CC1CCN(C(=O)[C@H](CCn2cccc2C#N)NS(=O)(=O)c2cccc3[nH]ccc23)CC1`: the ΔTm in test [1] is 0.43 °C; in test [2], 0.31 °C; in test [3] it was 0.54 °C; in test [4], 0.64 °C; in test [5] it was 0.72 °C; in test [6], -0.11 °C.

Regarding `CC(C)(c1ccc(OCc2cccc(COc3ccc(C(=N)N)cc3)c2)cc1)c1ccc(O[C@@H]2O[C@H](C(=O)O)[C@@H](O)[C@H](O)[C@H]2O)cc1`, the ΔTm in test [1] was -2.82 °C; in test [2], -1.86 °C; in test [3], -5.29 °C; in test [4] it was -4.59 °C; in test [5] it was -6.63 °C; in test [6] it was -5.6 °C.

For the compound `Cc1cc([N+](=O)[O-])c(NS(=O)(=O)c2cccc(C(=O)O)c2)cc1-c1cccnc1`, the ΔTm in test [1] was determined as 0.08 °C; in test [2], 0.85 °C; in test [3], 0.28 °C; in test [4], 0.02 °C; in test [5], 0.58 °C; in test [6] it was 0.29 °C.

As to `CN(C)[C@H]1CCc2nc(NC(=O)c3cccc(Cn4cc(-c5ccc(C#N)cc5)cn4)c3)sc2C1`, the ΔTm in test [1] was 0.14 °C; in test [2], 0.68 °C; in test [3], 0.36 °C; in test [4], 0.72 °C; in test [5], 0.35 °C; in test [6], 0.61 °C.

As to `COc1cccc(Cn2cc(C(=O)Nc3ccc(C)c(S(=O)(=O)N4CCOCC4)c3)c(-c3ccc(C)cc3)n2)c1`, the thermal shift (ΔTm) in test [1] is 4.84 °C; in test [2], 3.65 °C; in test [3], -0.33 °C; in test [4] it was 1.92 °C; in test [5] it was -3.66 °C; in test [6] it was 3.73 °C.

For the compound `O=C(NCc1ccc(F)cc1)C1CCN(S(=O)(=O)c2cc(Cl)cc(Cl)c2)CC1`, the ΔTm in test [1] is 0.04 °C; in test [2], -0.1 °C; in test [3], 0.71 °C; in test [4], -0.45 °C; in test [5], 0 °C; in test [6] it was 0.52 °C.

As for `COc1cc(F)ccc1-c1cc(Nc2cc(CS(C)(=N)=O)ccn2)ncc1F` (stereo unspecified), the shift in melting temperature (ΔTm) in test [1] came out at 5.35 °C; in test [2] it was 5.7 °C; in test [3], 1.19 °C; in test [4] it was 11 °C; in test [5] it was 0.27 °C; in test [6], 6.53 °C.

On to `Cc1[nH]c2c(N3CCCCC3)c(-c3ccccc3)nn2c(=O)c1-c1ccc(O)cc1`, for which the ΔTm is 0.05 °C in test [1]; 0.91 °C in test [2]; 1.23 °C in test [3]; -0.79 °C in test [4]; 0.43 °C in test [5]; -0.38 °C in test [6].

In the case of `CC(C)(C)c1cc(NC(=O)c2csc(Nc3ccccn3)n2)no1`, the ΔTm in test [1] turned out to be 1.84 °C; in test [2], 0.49 °C; in test [3], 0.84 °C; in test [4] it was 0.22 °C; in test [5], 0.57 °C; in test [6], 1.27 °C.

For the compound `CNc1ncc2cc(-c3ccc(-c4cccc(C)n4)cc3Cl)c(=O)n(C[C@H]3OC[C@H](N)CO3)c2n1`, the ΔTm was 5.88 °C in test [1]; 1.85 °C in test [2]; 1.07 °C in test [3]; 0.45 °C in test [4]; -0.4 °C in test [5]; 8.51 °C in test [6].

`Nc1ncc2c(n1)-c1c([nH]c3ccc(C4=CCOCC4)cc13)CCC2`: the ΔTm is 0.44 °C in test [1]; 1.02 °C in test [2]; 2.29 °C in test [3]; 0.71 °C in test [4]; -0.03 °C in test [5]; 1.93 °C in test [6].

As to `COc1cc(C(N)=O)ccc1Nc1ncc2c(n1)N(CCC(C)C)[C@H](C)C(=O)N2C`, the ΔTm was 1.42 °C in test [1]; -0.37 °C in test [2]; 0.51 °C in test [3]; 0.01 °C in test [4]; -6.61 °C in test [5]; -0.69 °C in test [6].
